Test results reported in PubChem BioAssay AID463173 (ICCB-Longwood Screening Facility, Harvard Medical School, 2010).
Hit rate of the full screen: of about 52,000 compounds, about 4,300 (8.3%) were called active. Only a selection was taken, and actives are over-represented in it overall. A number with no mark means an inactive call. Rule as the data show it: active = survival mostly below about 52% (no sharp cut-off); inactive = mostly above about 56%.

Test system: DeltatarO mutant
Assay: S. aureus survival, RN4220 and DeltatarO strains – OD600, teichoic acid synthesis inhibitors, primary screen (AID 463173)
Settings: S. aureus RN4220 wild type/DeltatarO growth, OD600, 18 h, hits give low values, screened at 18.75 µg/mL (by protocol)

| Compound | survival |
| --- | --- |
| COCCCNC(=O)c1nn(C)c2c1CS(=O)(=O)c1ccccc1-2 | 99% |
| O=c1c2oc3ccccc3c2n(Cc2ccccc2)c(=O)n1Cc1ccco1 | 95% |
| O=C(Nc1ccc(F)cc1Cl)n1ncc2cc(Cl)ccc21 | 13% (active) |
| CCOc1ccc(C(=O)Nc2ccc3nc(SCc4ccccc4)sc3c2)cc1 | 91% |
| COCCCNC(=O)CSc1nc2cc3c(cc2c(=O)n1CCCCCC(=O)NCc1ccc(OC)cc1)OCO3 | 6% (active) |
| Cc1cccc(C)c1Nc1c(-c2ccsc2)nc2cccc(C)n12 | 54% |
| COc1ccccc1OCCn1c(C(C)Oc2ccccc2)nc2ccccc21 (configuration not stated) | 66% |
| COc1cc(NC(=O)N2c3ccccc3Sc3ccccc32)cc(OC)c1 | 62% |
| COc1ccc(-c2cc(C(F)(F)F)nc(SCC(=O)NCc3ccc(Cl)cc3)n2)cc1 | 62% |
| COc1ccc2cc(-c3nc(Cl)c4c5c(sc4n3)CCCC5)c(=O)oc2c1 | 76% |
| CCCCOc1ccc(C(=O)OCC2CCCN3CCCCC23)cc1OC (configuration not stated) | 107% |
| CCOC(=O)c1c(C)n(-c2ccccc2)c2ccc(OC(=O)c3ccccc3)cc12 | 3% (active) |
| O=C(O)c1ccc(CNCc2ccccc2Cl)s1 | 88% |
| CCOc1ccc(-n2c(=O)c3c(C)c(C)sc3n(Cc3c(F)cccc3Cl)c2=O)cc1 | 96% |
| COC(=O)Cn1c(O)c(N=NC(=O)C2COc3ccccc3O2)c2ccccc21 (configuration not stated) | 69% |
| O=C(NC1CCCC1)C(c1ccccc1)N(C(=O)c1ccco1)C1CCCC1 (configuration not stated) | 79% |
| CCn1cc(C(=O)NCc2ccccc2Cl)c(=O)c2cc(S(=O)(=O)N3CCOCC3)ccc21 | 75% |
| Cc1ccc(CCNC(=O)c2ccc(Nc3nc4ccccc4n4nnnc34)cc2)cc1 | 72% |
| COc1cc(OC)c(NC(=O)c2noc3c2CSc2ccccc2-3)cc1Cl | 69% |
| O=C(O)c1cccnc1SCc1cccc(Cl)c1 | 79% |
| O=C(NCCc1ccc(Cl)cc1)C(=O)NCC(c1cccs1)S(=O)(=O)c1ccccc1 (configuration not stated) | 77% |

| Compound | survival |
| --- | --- |
| O=C(Nc1cc(C(F)(F)F)ccc1Cl)c1noc2c1CCCCC2 | 82% |
| COc1ccc(OC)c(CCNC(=O)c2ccc3[nH]c(C)c(C)c3c2)c1 | 107% |
| COc1ccccc1C(=O)NC1(C(F)(F)F)C(=O)Nc2c1c(=O)[nH]c(=O)n2-c1ccc(F)cc1 (configuration not stated) | 190% |
| Cc1oc2ncn(CC(C)C)c(=O)c2c1C(=O)Nc1cc(F)ccc1F | 65% |
| CCc1ccc(NC(=O)CC2C(=O)N(c3cccc(C)c3)C(=O)N2Cc2ccc(F)cc2)cc1 (configuration not stated) | 89% |
| O=C(CSc1ncc(-c2ccccc2)[nH]1)Nc1ccc(Cl)cc1 | 36% (active) |
| O=C(CCCCn1c(=O)c2ccccc2n(Cc2ccccc2Cl)c1=O)NCc1ccc2c(c1)OCO2 | 78% |
| Cc1ccc2oc(=O)c3cnn(CC(=O)N4CCN(c5ccc(F)cc5)CC4)c3c2c1 | 106% |
| Brc1ccc2nc(SCCOc3ccccc3)[nH]c2c1 | -1% (active) |
| Cc1ccc(CNC(=O)CN2CCCN(Cc3ccc(F)cc3)S2(=O)=O)cc1 | 67% |
| CCOc1ccc(N2CC(NC(=O)c3ccc(Cl)cc3)CC2=O)cc1 (configuration not stated) | 73% |
| Cc1ccc(-c2noc(CSc3nnc(C)n3-c3ccc(C)c(C)c3)n2)cc1 | 75% |
| CC(=O)c1ccc(NC(=O)c2cc3c([nH]c2=O)CC(c2ccccc2)CC3=O)cc1 (configuration not stated) | 63% |
| CCN1C(=O)N(CC)C2NC(=S)NNC21 (configuration not stated) | 91% |
| Oc1ccccc1-c1nc(/C=C/c2ccccc2Cl)nn1-c1ccccc1 | 14% (active) |
| Cc1cccc(OC(=O)c2cc(-c3ccc(C)c(C)c3)on2)c1 | -2% (active) |
| COc1ccc(NC(=O)CN2CCCN(Cc3ccc(Cl)cc3)S2(=O)=O)cc1Cl | 60% |
| Cc1ccc(C(=O)Nc2ccc3oc(-c4cccnc4)nc3c2)c(Cl)c1 | 88% |
| COc1ccc(S(=O)(=O)N2CCC(c3ccncc3)CC2)cc1Cl | 124% |
| CC(=O)c1ccc(Nc2cc(C)nc3nc(Cc4ccccc4)nn23)cc1 | 64% |
| O=C1CC(c2ccccc2)Cc2[nH]c(=O)c(C(=O)Nc3ccc(F)cc3)cc21 (configuration not stated) | 101% |

| Compound | survival |
| --- | --- |
| CCn1ccc2cc(S(=O)(=O)N3CCC(C(=O)NCc4ccc(OC)cc4)CC3)ccc21 | 20% (active) |
| Cc1ccccc1NC(=O)c1oc2c(c1C)-c1nn(Cc3cccc(Cl)c3)cc1CC2 | 35% (active) |
| CCCN(C(=O)c1c(C)oc2ncnc(N3CCOCC3)c12)c1ccc(Cl)c(Cl)c1 | 46% |
| Cc1cc(C)c2c(c1)c(C)cc1nnc(SCC(=O)c3ccc(F)cc3)n12 | 63% |
| CCOC(=O)c1ccc(CN(Cc2ccccc2C)S(=O)(=O)c2ccc(C(C)(C)C)cc2)cc1 | 83% |
| Cc1ccc(C)c(NC(=O)CCOc2ccccc2)c1 | 77% |
| CCOc1ccc(C2c3c(oc4ccccc4c3=O)C(=O)N2Cc2ccc3c(c2)OCO3)cc1 (configuration not stated) | 36% (active) |
| CCC1Oc2ccc(C)cc2N(CC(=O)NCc2ccc(F)cc2)C1=O (configuration not stated) | 70% |
| Cc1nn2c(C)c(C(=O)NCCc3ccccc3)cnc2c1-c1ccccc1 | 81% |
| O=C(N=Nc1c(O)[nH]c2ccccc12)C1CC1c1ccccc1 (configuration not stated) | 35% (active) |
| CCS(=O)(=O)NCC(c1ccco1)N1CCN(c2ccc(OC)cc2)CC1 (configuration not stated) | 91% |
| CCc1ccc(NC(=O)CC2C(=O)N(c3cccc(C)c3)C(=O)N2Cc2cccc(OC)c2)cc1 (configuration not stated) | 92% |
| Cc1cc(C)cc(NC(=O)N2CCN(C(=O)c3nsc4ccccc34)CC2)c1 | 88% |
| O=S(=O)(Nc1nc2n(n1)C(c1ccc(F)cc1)C=C(c1ccccc1)N2)c1ccc(Cl)cc1 (configuration not stated) | 10% (active) |
| O=C(CN1C(=O)CCSc2ccccc21)Nc1ccccc1F | 85% |
| O=c1c(=O)n(Cc2c(F)cccc2Cl)ccn1Cc1ccccc1 | 82% |
| CN(C(=O)c1cc2sccc2n1Cc1ccc(F)cc1)C1CCCCC1 | 88% |
| CCOc1ccc(-c2cc(C(=O)NCCc3ccc(OC)c(OC)c3)[nH]n2)cc1 | 77% |
| COc1ccccc1N1CCN(C(=O)c2ccc3c(c2)N(Cc2cc(C)ccc2C)C(=O)c2ccccc2S3(=O)=O)CC1 | 74% |
| CC1CCN(c2nc(-c3ccc(C(C)(C)C)cc3)nc3ccccc23)CC1 | 6% (active) |
